Data reported in PubChem BioAssay AID651804 (National Center for Advancing Translational Sciences (NCATS), 2012).
Out of some 1,200 compounds screened, about 20 (2%) were called active. Roughly 23% stayed inconclusive and do not appear here. The sample holds actives, similar compounds and a random draw of the others, so the mix is not that of the screen. Calls follow the shape of the dose curve; as a rule, active = well fitted inhibition curve with a large enough effect; inconclusive = small, poorly fitted or top-dose-only effect; inactive = no such curve, though single readings can be large or run the other way.

Biological target: Transcriptional regulator ERG (Homo sapiens) (UniProt P11308)
Experiment: qHTS for Small Molecule Inhibitors of the ERG Ets/DNA interaction: HTRF assay against cherry picks
Conditions: His-ERG Ets domain with biotin-DNA; series mostly up to 154 µM
Description: The Ets family of proteins is a family of ~30 conserved transcription factors defined by the presence of an ~85 amino acid domain referred to as the Ets domain, which mediates sequence-specific DNA binding to a core DNA element GGAA/T.The Ets family member ERG has been linked to several neoplasms. […] More extensive studies of the effects of over-expression of ERG in prostate cells have recently been carried out and have shown that over-expression of ERG results in increased invasion. […] We will carry out a high throughout screen to identify inhibitors of the interaction between ERG and DNA using a fluorescence polarization (FP) assay with a His-tagged ERG Ets domain and fluorescently-labeled DNA probes to develop small molecule inhibitors of this interaction as probes to test this hypothesis and lay the groundwork for the development of targeted therapies against ERG. This is the counterscreen against the cherry picks. NIH Molecular Libraries Probe Production Network [MLPCN] NIH Chemical Genomics Center [NCGC] Grant: NS066464 PI Name: John Bushweller, University of Virgina
2 ul of protein solution (200 nM ERG domain in 300mM KCl, 50mM Tris-HCl, 1mM EDTA, 1mM DTT, pH 7.5); 20 nl Control plate and compound library plate; 2 ul of 200 nM biotin-DNA; incubate for 10 min at RT; 1 ul of anti-His antibody conjugated to the long-life fluorescent cryptate donner […] (5ng/ul) and streptavidin conjugated to the acceptor compound […] (0.2 ng/ul) mix; incubate 10 min and measure FRET (Excitation = 320 nm, Emission = 615, 665 nm).
Potency is read from the fitted curve at half-maximal effect.

Chain of Transcriptional regulator ERG (Homo sapiens) (P11308 whole entry, looked up): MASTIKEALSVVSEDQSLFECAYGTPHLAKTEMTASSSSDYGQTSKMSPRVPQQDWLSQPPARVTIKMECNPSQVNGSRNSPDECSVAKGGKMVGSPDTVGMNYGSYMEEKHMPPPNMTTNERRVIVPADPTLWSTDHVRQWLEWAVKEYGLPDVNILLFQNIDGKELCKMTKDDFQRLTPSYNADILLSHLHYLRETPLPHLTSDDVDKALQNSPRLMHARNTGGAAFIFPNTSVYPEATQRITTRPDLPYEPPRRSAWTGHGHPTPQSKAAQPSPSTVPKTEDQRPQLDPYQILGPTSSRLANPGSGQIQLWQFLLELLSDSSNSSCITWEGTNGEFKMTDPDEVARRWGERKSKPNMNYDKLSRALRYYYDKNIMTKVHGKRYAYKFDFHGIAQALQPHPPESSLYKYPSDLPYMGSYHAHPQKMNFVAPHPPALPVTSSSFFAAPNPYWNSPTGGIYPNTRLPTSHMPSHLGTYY

Potency, inactive:
N#Cc1c(SCc2c(Cl)cccc2Cl)nc(N)[nH]c1=S
O=S(=O)(c1ccccc1)c1cnc(-c2cccnc2)nc1-c1ccccc1
O=C(COC(=O)c1cccc(-n2cnnn2)c1)c1ccccc1
Cc1cccc(NC(=O)c2ccccc2NC(=O)c2ccco2)c1
CCc1ccc(NC(=O)/C(C#N)=C/c2cc3ccc(C)cc3nc2N2CCOCC2)cc1
CN(C)CCCNc1c2ccccc2nc2ccccc12
COC(=O)Nc1ccc(S(=O)(=O)NNC(=O)c2c(O)c3ccccc3n(C)c2=O)cc1
OC(CN1CCCCC1)Cn1c2ccccc2c2cc(Br)ccc21 (stereo unspecified)
Nc1ccccc1S(N)(=O)=O
O=c1[nH]c2cc(F)ccc2c2ccc(F)cc12
CN(C)C=NC(=O)c1cc(C(=O)c2ccc(Cl)cc2)c[nH]1
COc1ccc(-n2c(=O)c3c4c(sc3n(Cc3ccc(C(C)(C)C)cc3)c2=O)CCC4)c(OC)c1
CC(C)CCN1CCN(C2CCN(c3ccc4c(c3)OCO4)CC2)CC1CCO (stereo unspecified)
CCn1ccc2c(OCC(=O)Nc3ccc(C(C)=O)cc3)cccc2c1=O
CC(=O)c1ccc(OCc2ccc(Oc3c(Cl)cccc3[N+](=O)[O-])cc2)cc1
Cc1cc(N)ccc1-n1c(C)ccc1C
O=C(Nc1ccccc1Br)c1ccccc1-c1ccccc1
CC(C)CCNC(=O)c1ccc2c(SCC(=O)O)c3c(nc2c1)CCCC3
O=C(NCCCc1ccccc1)C(=O)NCC1OCCN1S(=O)(=O)c1ccccc1 (stereo unspecified)
COc1ccccc1NS(=O)(=O)c1ccc(C)c(NC(=O)c2c(C)noc2C)c1
O=C1CCN(S(=O)(=O)c2ccc(Br)cc2)CCN1
O=C(OCC(=O)c1ccc(Cl)s1)c1cncc(Br)c1
O=C(Nc1cc(-c2nc3cc(Cl)ccc3o2)ccc1Cl)c1cccs1
Cc1sc2nc(CSC(C)C(=O)Nc3ccc(C(N)=O)cc3)[nH]c(=O)c2c1C (stereo unspecified)
CC(NC(=O)c1ccco1)c1nc(-c2ccc(C(C)(C)C)cc2)no1 (stereo unspecified)
COc1cc(NC(=O)COC(=O)CNC(=O)C2CCCCC2)cc(OC)c1
CC(=O)Nc1ccc2c(c1)NC(=O)CC2
Cn1nc(C(F)(F)F)c(C#N)c1N1CCN(c2ccccn2)CC1
c1ccc(Oc2ncnc3ccccc23)cc1
O=C(O)CC(c1cccc2ccccc12)N1Cc2ccccc2C1=O (stereo unspecified)
CCOC(=O)C(CC)Sc1ccc2nnc(-c3cccnc3)n2n1 (stereo unspecified)
COc1cc(CCC(=O)Nc2ccc(Br)c(C(F)(F)F)c2)cc(OC)c1OC
COC(=O)Cc1ccc(NC(=S)NC(C)(C)C)cc1
Cc1cccc(C(=O)N[C@H](C(=O)Nc2ccc(C)c(S(=O)(=O)N(C)C)c2)C(C)C)c1
Cc1cccc(/C=N/NC(=O)NC23CC4CC(CC(C4)C2)C3)n1
Cc1ccc2oc(-c3ccc(NC(=O)CC(C)C)cc3)nc2c1
O=c1oc2ccccc2cc1-c1cn2cc(Cc3ccc(F)cc3)sc2n1
CC(=O)N1CCN(c2nnc(-c3ccccc3)c3ccccc23)CC1
O=C(Cc1csc(-c2ccccc2)n1)NCc1ccc(F)cc1
CSc1nc(-c2ccc(Cl)cc2)nn1C(=O)c1ccccc1
Cc1ccc(S(=O)(=O)NC2CCCC(C(=O)O)C2)cc1 (stereo unspecified)
O=C(C[C@H]1C/C=C\CC[C@@H](Cc2ccc(F)cc2)C(=O)OC[C@H]2CCCN2C1=O)N[C@H](CO)Cc1ccccc1
Cc1cc(=O)oc2cc(OCC(=O)OCC(=O)Nc3ccc(C(C)C)cc3)ccc12
Cc1cc(NC(=O)CCC(=O)N(CC(=O)NC2CCCC2)c2ccc(C)c(F)c2)no1
Cc1ccc(C(=O)N2CCCCC2C(=O)O)cc1S(=O)(=O)N1CCCCC1 (stereo unspecified)
COc1ccc(-c2n(CC(=O)OC3CC(C)CCC3C(C)C)c3ccccc3[n+]2C)cc1 (stereo unspecified)
Cc1cc(OCc2cc3c(cc2Cl)OCO3)c2c(C)cc(=O)oc2c1
COc1ccc(-c2cccc(NS(=O)(=O)c3cc([N+](=O)[O-])ccc3C)c2)nn1
CCCn1c(=O)c(C(=O)NNS(=O)(=O)c2ccc(C)cc2)c(O)c2ccccc21
Cc1cc(C)nc(N2C(=O)CC(Cc3ccc(Cl)cc3)C2=O)n1 (stereo unspecified)
CCn1nc(C)c(CNC(=O)c2cc(COc3ccccc3SC)on2)c1C
Cc1cc(C)cc(-n2ccnc2SCC(=O)Nc2ccc(C)c(Cl)c2)c1
CCOc1ccc(NS(=O)(=O)c2ccc(NC(C)=O)c(OC)c2)cc1
CCOc1cc(NC(=S)NCC(C)C)c(OCC)cc1NC(=O)c1ccco1
O=S(=O)(NCCNS(=O)(=O)c1ccc(F)cc1)c1ccc(F)cc1
COC(=O)[C@H](Cc1ccccc1)NC(=O)C1(OC(C)=O)CC(OC(C)=O)C(OC(C)=O)C(OC(C)=O)C1 (stereo partly specified)
CCC(c1nnnn1Cc1ccc(F)cc1)N1CCN(C)CC1 (stereo unspecified)
CCCCn1c(N)c(N(CC(C)C)C(=O)c2ccc(S(=O)(=O)N3CCC(C)CC3)cc2)c(=O)[nH]c1=O
COc1ccc(OCCCC(=O)Nc2cccc(C(C)=O)c2)cc1
COC(=O)C(CCSC)NC(=O)c1cc2c(n(-c3ccccc3)c1=O)CC(C)(C)CC2=O (stereo unspecified)
C[C@H](NC(=O)[C@@H]1Cc2ccccc2CN1C(=O)OC(C)(C)C)C(=O)NC1CCCCC1
Cc1c(NC(=O)c2cc(-n3cnnc3)ccc2Cl)cccc1-c1nc2ccccc2s1
Cc1ccc2c(c1)N(CC(=O)NC1CCCc3ccccc31)C(=O)CO2 (stereo unspecified)
COC(=O)C(C)Sc1ccc2nnc(CCNS(=O)(=O)c3ccc(C)cc3)n2n1 (stereo unspecified)
Cc1ccccc1-n1c(=O)n(CCc2ccccc2)c(=O)c2[nH]cnc21
CC1(C)C2CCC1(C)C(NCC(O)COc1ccc(C#N)cc1)C2 (stereo unspecified)
COc1ccc(C(c2c(C)n(C)n(-c3ccccc3)c2=O)c2c(C)n(C)n(-c3ccccc3)c2=O)c(OC)c1OC
CC(=O)Nc1cccc(NC(=O)c2ccccc2OCc2c(C)noc2C)c1
CCOC(=O)C1CN(S(=O)(=O)c2cc(OC)ccc2OC)C1
O=C(NCc1ccc(F)cc1F)c1cc(COc2c(F)cccc2F)on1
CCc1ccc(Nc2ncnc3nc[nH]c23)cc1
CCCC(NC(=O)C(C)Sc1nnnn1C1CC1)c1ccccc1 (stereo unspecified)
CCc1cccc(C)c1NC(=O)CSc1nc(C)c(C)o1
Cc1cc(C(=O)COC(=O)C23CC4CC(CC(O)(C4)C2)C3)c(C)n1C
COc1cccc(-c2nn(C)c3sc(C(=O)NCc4ccc(OC)cc4OC)cc23)c1
CCc1nn2c(=O)cc(CSCC(=O)Nc3ccccc3F)nc2s1
Cc1nc(Nc2cccc(F)c2)c2oc3ccccc3c2n1
COc1ccc(C(=O)c2cccc(C(=O)c3ccc(OC)c(C)c3)c2)cc1C
CC(C)(CNC(=O)CC1C(=O)NCCN1Cc1cccc(F)c1)N1CCOCC1 (stereo unspecified)
Cc1ccc(NC(=O)CSc2nc3ccccc3c3nc(CCn4c(C)nc5ccccc54)nn23)cc1F
COc1ccc(Nc2ncnc3sccc23)cc1OC
Cc1cc(C)nc(N2CCCC(C(=O)Nc3ccc(F)cc3)C2)n1 (stereo unspecified)
COC(=O)c1ccccc1NC(=O)c1cc(C2CC2)on1
CC1CCN(S(=O)(=O)c2ccc(Cl)s2)CC1
CC1(C)CC(=O)/C(=C\c2cccc([N+](=O)[O-])c2)C(C)(C)N1
Cc1ccc(NS(=O)(=O)c2ccc(NC(=O)c3ccccc3C(=O)O)cc2)cc1C
CNC(=S)N/N=C/c1c(C)nn(-c2ccccc2)c1Cl
COC(=O)c1c(C(=O)OC)c(-c2ccc(OC)cc2)n2c1CS(=O)C2 (stereo unspecified)
CC(Oc1ccc(C(=O)c2ccc(F)cc2)cc1)C(=O)N1CCOCC1 (stereo unspecified)
COc1ccc(NC(=O)CSc2nc(C)c3c(c2C#N)CCCC3)cc1
O=C(NCCCc1ccccc1)C(=O)NCC1OCCN1S(=O)(=O)c1cc(F)ccc1F (stereo unspecified)
CCCCn1c(N)c(N(CCOC)C(=O)c2ccc(S(=O)(=O)N3CCCCC3)cc2)c(=O)[nH]c1=O
CNCCCOc1cc(C)cc(C)c1C
CS(=O)(=O)N(CC(=O)Nc1ccccc1)c1cccc(Cl)c1Cl
COC(=O)c1ccccc1SC(CC(=O)c1ccccc1)c1ccc(F)cc1 (stereo unspecified)
CCOCCn1c(CN2CCCCC2)nc2c1c(=O)n(C)c(=O)n2C
Cc1cc(C)c(S(=O)(=O)N2CCN(C(=O)N3CCOCC3)CC2)c(C)c1
Cc1nccn1C[C@@H]1CCc2c(c3ccccc3n2C)C1=O
NC(=O)c1ccccc1NCC(=O)c1ccc(F)cc1
Cc1cc(C)cc(N(C(=O)c2csnn2)C(C(=O)NC(C)(C)C)c2ccncc2)c1 (stereo unspecified)
CC1(C)CC(=O)C(C(O)c2ccccc2)C(C)(C)N1 (stereo unspecified)
COc1ccc(S(=O)(=O)N2CCCC(C(F)(F)F)C2)cc1 (stereo unspecified)
CC1(c2ccccc2Cl)NC(=O)N(CC(=O)Nc2ccccc2OC(F)F)C1=O (stereo unspecified)
CCN(CC(=O)Nc1ccccc1C(F)(F)F)C(=O)c1ccc(N2C(=O)CCC2=O)cc1
Cc1cccc(NC2(C(=O)O)CCCC2)c1
CC(=O)Nc1ccc(S(=O)(=O)N2CCCC(C(=O)N3CCN(c4ccccc4)CC3)C2)cc1 (stereo unspecified)

Potency, active:
O=C1C(SCCO)=C(SCCO)C(=O)c2ccccc21 50.1 µM
O=C(Nc1ccccc1)Nc1ncc([N+](=O)[O-])s1 39.8 µM
COc1cccc2c1C(=N)c1c(O)c3c(c(O)c1C2=O)CC(O)(C(C)=O)CC3OC1CC(N)C(O)C(C)O1 (stereo unspecified) 3.98 µM
O=C1c2ccc3c4c(ccc(c24)C(=O)N1CCCCO)C(=O)N(CCCCO)C3=O 20 µM
Cc1cc2[nH]c3c(c[n+](C)c4ccccc34)c2cc1C 3.55 µM
Nc1cccc(N2C(=O)c3cccc4c(N)ccc(c34)C2=O)c1 39.8 µM
O=C(/C=C/c1ccc([N+](=O)[O-])cc1)NCc1ccco1 28.2 µM
CC(=O)Nc1sc2c(c1-c1nc3ccccc3s1)CCN(C(C)C)C2 3.55 µM
CN(C)CCN1C(=O)c2cccc3cc([N+](=O)[O-])cc(c23)C1=O 7.94 µM
CN(C)c1ccc2c(c1)C(=NO)c1ccccc1-2 70.8 µM
